Test results: PubChem BioAssay (NCI)
About 83,000 compounds went through this panel and 20% of them were active in at least one assay; those are over-represented in the sample as a whole.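 Interpretation: 100, growth as untreated; towards 0, rising growth inhibition; 0, no net growth; 0 to -100, cell death. Compounds scoring below 10 were considered active.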 Active and inactive are the calls of the source.

Legend:
Experiment in all cases: NCI-60 one-dose screen, 48 h (100 = growth as untreated, 0 = no growth, -100 = all killed)
Conditions in all cases: 10 µM unless noted
NCI-H23 lung = system: NCI-H23 lung
NCI-H226 lung = system: NCI-H226 lung
NCI-H322M lung = system: NCI-H322M lung
HOP-62 NSCLC = system: HOP-62 NSCLC
NCI-H460 lung = system: NCI-H460 lung
HOP-92 NSCLC = system: HOP-92 NSCLC
NCI-H522 lung = system: NCI-H522 lung
A549/ATCC NSCLC = system: A549/ATCC NSCLC
786-0 renal = system: 786-0 renal
COLO 205 colon = system: COLO 205 colon

Measured: growth

CN(C)CCNC(=O)c1ccc(-c2nc3ccc4[nH]ncc4c3c3c2C2CCC3C2)cc1 (stereo not given)
active: NCI-H522 lung -28.8%
inactive: NCI-H23 lung 32.2% | NCI-H226 lung 49.3% | NCI-H322M lung 58.8% | HOP-62 NSCLC 46.6% | NCI-H460 lung 11.8% | HOP-92 NSCLC 101% | A549/ATCC NSCLC 14.2% | 786-0 renal 28.3% | COLO 205 colon 18.6%

Nc1ncc(-c2ccc3ncnc(Nc4cccc(Cl)c4)c3c2)cn1
inactive: NCI-H23 lung 58.9% | NCI-H226 lung 51.3% | HOP-62 NSCLC 37.8% | NCI-H460 lung 54.8% | HOP-92 NSCLC 11.8% | A549/ATCC NSCLC 35.1% | 786-0 renal 40.8% | COLO 205 colon 51.2%
active: NCI-H322M lung 4.75% | NCI-H522 lung 3.25%

Cc1ccc(Nn2c(SCC(=O)Nc3nc(-c4ccccc4)cs3)nc(C)c2C)cc1
inactive: NCI-H23 lung 39.4% | NCI-H226 lung 46.3% | NCI-H322M lung 96% | HOP-62 NSCLC 73.1% | NCI-H460 lung 78.1% | HOP-92 NSCLC 59.9% | NCI-H522 lung 49.7% | A549/ATCC NSCLC 46.3% | 786-0 renal 82.3% | COLO 205 colon 27.1%

O=S(=O)(NCCNc1nccc(-c2c(-c3ccc(F)c(O)c3)nc3occn23)n1)c1ccc(Cl)cc1
inactive: NCI-H23 lung 80.3% | NCI-H226 lung 102% | NCI-H322M lung 97.1% | HOP-62 NSCLC 101% | NCI-H460 lung 76.7% | HOP-92 NSCLC 70.4% | NCI-H522 lung 76.6% | A549/ATCC NSCLC 77.9% | 786-0 renal 109% | COLO 205 colon 67.7%

COc1cc2c(c(OC)c1OC)CCC(c1cccc(C(=O)Nc3ccc(C#N)cc3)c1)O2 (stereo not given)
inactive: NCI-H23 lung 40.6% | NCI-H226 lung 33% | NCI-H322M lung 77.4% | HOP-62 NSCLC 72.1% | NCI-H460 lung 56.5% | HOP-92 NSCLC 52.3% | NCI-H522 lung 38.4% | A549/ATCC NSCLC 50.9% | 786-0 renal 80.6% | COLO 205 colon 84.8%

O=C1Nc2ccccc2/C1=C/c1cccn1CCCCn1c2ccccc2c(=O)c2ccccc21
inactive: NCI-H23 lung 77.4% | NCI-H226 lung 75.2% | NCI-H322M lung 101% | HOP-62 NSCLC 77.4% | NCI-H460 lung 93.7% | HOP-92 NSCLC 59.5% | NCI-H522 lung 68.4% | A549/ATCC NSCLC 86.3% | 786-0 renal 97% | COLO 205 colon 69.8%

Fc1ccc(CNc2c3ccccc3nc3ccccc23)c(F)c1
inactive: NCI-H23 lung 42.8% | NCI-H226 lung 54.8% | NCI-H322M lung 49.2% | HOP-62 NSCLC 57.2% | NCI-H460 lung 20% | NCI-H522 lung 42.3% | A549/ATCC NSCLC 40.1% | 786-0 renal 47.6% | COLO 205 colon 26.8%
active: HOP-92 NSCLC -2.61%

NC(=O)c1ccc(-c2c3ccccc3cc3c2ccc2ccccc23)cc1
inactive: NCI-H23 lung 70.7% | NCI-H226 lung 65.6% | NCI-H322M lung 80.1% | HOP-62 NSCLC 65.7% | NCI-H460 lung 29.9% | HOP-92 NSCLC 76.4% | A549/ATCC NSCLC 63.1% | 786-0 renal 52.4% | COLO 205 colon 52.5%
active: NCI-H522 lung -20.6%

CCOC(=O)C(=O)C(C(=O)OCC)c1ccccc1 (stereo not given)
inactive: NCI-H23 lung 107% | NCI-H226 lung 107% | NCI-H322M lung 110% | HOP-62 NSCLC 107% | NCI-H460 lung 110% | HOP-92 NSCLC 107% | NCI-H522 lung 101% | A549/ATCC NSCLC 122% | 786-0 renal 93.3% | COLO 205 colon 118%

COc1ccc2c(c1)c(-c1nc(-c3c[nH]c4ccncc34)cs1)cn2C
active: NCI-H322M lung -31% | HOP-62 NSCLC -82.7% | NCI-H460 lung -78.2% | NCI-H522 lung -71.3% | A549/ATCC NSCLC -85.9% | 786-0 renal -91.6% | COLO 205 colon -81.7%
inactive: NCI-H23 lung 46.3% | NCI-H226 lung 48.7% | HOP-92 NSCLC 35.8%

COC(=O)c1cc(N=C2NC(=O)/C(=C/C=C/c3ccccc3)S2)ccc1O
active: COLO 205 colon 9.95%
inactive: NCI-H23 lung 37.2% | NCI-H226 lung 37.5% | NCI-H322M lung 47.2% | HOP-62 NSCLC 44.5% | NCI-H460 lung 12.1% | HOP-92 NSCLC 34.3% | NCI-H522 lung 19.4% | A549/ATCC NSCLC 30.8% | 786-0 renal 20.4%

O=C1/C=C/[C@@H](O)[C@@H]2C[C@@H](O)C[C@H]2/C=C/CCC[C@H](CCc2ccccc2)O1
inactive: NCI-H23 lung 13.3% | NCI-H322M lung 35.9% | HOP-62 NSCLC 30.1% | NCI-H460 lung 15.5% | A549/ATCC NSCLC 16.6%
active: NCI-H226 lung -28.6% | HOP-92 NSCLC -16.5% | NCI-H522 lung 7.89% | 786-0 renal -54.7% | COLO 205 colon -72.5%

COC(=O)[C@]1(C)CCC[C@]2(C)[C@H]3C[C@H]4C(C(C)C)=C[C@]3(CC[C@H]21)[C@@H]1C(=O)CC[C@H](OCCC#N)[C@@H]14
inactive: NCI-H23 lung 84.7% | NCI-H226 lung 74.3% | NCI-H322M lung 106% | HOP-62 NSCLC 95% | NCI-H460 lung 94.7% | HOP-92 NSCLC 76.6% | NCI-H522 lung 89.9% | A549/ATCC NSCLC 92.2% | 786-0 renal 81% | COLO 205 colon 85.2%

Nc1nc2ccccc2c2c(=O)c3cccc(Cl)c3sc12
inactive: NCI-H23 lung 80.3% | NCI-H226 lung 94.4% | NCI-H322M lung 89.1% | HOP-62 NSCLC 81.8% | NCI-H460 lung 61.5% | HOP-92 NSCLC 101% | NCI-H522 lung 93.3% | A549/ATCC NSCLC 76.8% | 786-0 renal 96.2% | COLO 205 colon 57.2%

O=S(=O)(c1ccccc1)n1cc2c(c1)-c1nc(Nc3ncccn3)sc1CC2
inactive: NCI-H23 lung 61.9% | NCI-H226 lung 25.9% | NCI-H322M lung 63.6% | HOP-62 NSCLC 22.1% | NCI-H460 lung 68.4% | HOP-92 NSCLC 22% | NCI-H522 lung 55.3% | A549/ATCC NSCLC 35.2% | 786-0 renal 18.3% | COLO 205 colon 61.9%

CC(C)(C)CC(C)(C)NC(=O)Nc1ncccc1OCc1ccccc1
inactive: NCI-H23 lung 86.4% | NCI-H226 lung 91.6% | NCI-H322M lung 86.3% | HOP-62 NSCLC 97.1% | NCI-H460 lung 106% | HOP-92 NSCLC 87.7% | NCI-H522 lung 70.7% | A549/ATCC NSCLC 89.8% | 786-0 renal 98.5% | COLO 205 colon 105%

N#CC1=C(N)Oc2c(c(=O)[nH]c3ccc(Cl)cc23)C12C(=O)c1ccccc1C2=O
inactive: NCI-H23 lung 93.4% | NCI-H226 lung 88.2% | NCI-H322M lung 93% | HOP-62 NSCLC 88.2% | NCI-H460 lung 92.5% | HOP-92 NSCLC 98.6% | NCI-H522 lung 105% | A549/ATCC NSCLC 93.6% | 786-0 renal 96.4% | COLO 205 colon 110%

COc1ccc(-c2cc(-c3ccc(Cl)cc3)c(C#N)c(=O)n2Cc2ccc(C(=O)Nc3ccccc3N)cc2)cc1
inactive: NCI-H23 lung 77.2% | NCI-H226 lung 81.2% | NCI-H322M lung 89.3% | HOP-62 NSCLC 71.6% | NCI-H460 lung 94.6% | HOP-92 NSCLC 54.1% | NCI-H522 lung 53.9% | A549/ATCC NSCLC 109% | 786-0 renal 90.3% | COLO 205 colon 95.8%

CC(=O)c1c(C)nc(SCC(=O)Nc2cccc(O)c2)n1-c1ccc(Cl)cc1
inactive: NCI-H23 lung 94.3% | NCI-H226 lung 107% | NCI-H322M lung 91.2% | HOP-62 NSCLC 105% | NCI-H460 lung 94.5% | HOP-92 NSCLC 100% | NCI-H522 lung 83.9% | A549/ATCC NSCLC 96.2% | 786-0 renal 102% | COLO 205 colon 118%

CC1(C)COB(OCC(C)(C)COB2OCC(C)(C)CO2)OC1
inactive: NCI-H23 lung 101% | NCI-H226 lung 100% | NCI-H322M lung 92.2% | HOP-62 NSCLC 108% | NCI-H460 lung 107% | HOP-92 NSCLC 87.9% | NCI-H522 lung 106% | A549/ATCC NSCLC 100% | 786-0 renal 104% | COLO 205 colon 109%

CC1CCN(CCOc2ccc(CNc3ccc4nc(CCC5CCCCC5)[nH]c4c3)cc2)CC1
active: 786-0 renal -55.6% | COLO 205 colon -84.7%
inactive: NCI-H23 lung 71.7% | NCI-H226 lung 30.9% | NCI-H322M lung 58.5% | HOP-62 NSCLC 61.5% | NCI-H460 lung 27.1% | HOP-92 NSCLC 16% | NCI-H522 lung 44.8% | A549/ATCC NSCLC 55.3%

COc1ccc(/C=C/C(=O)c2cccc(OCCCCOc3cccc(C(=O)/C=C/c4ccc(OC)c(OC)c4)c3)c2)cc1OC
inactive: NCI-H23 lung 54.5% | NCI-H226 lung 57.5% | NCI-H322M lung 87.3% | HOP-62 NSCLC 72.8% | NCI-H460 lung 80.5% | HOP-92 NSCLC 55.3% | NCI-H522 lung 64.4% | A549/ATCC NSCLC 78% | 786-0 renal 89.8% | COLO 205 colon 112%

Cc1ccc(NC(=O)c2sc3nc(C)c(Br)c(C)c3c2N)cc1
active: HOP-92 NSCLC -5.03%
inactive: NCI-H23 lung 73.8% | NCI-H226 lung 47.7% | NCI-H322M lung 51.2% | HOP-62 NSCLC 34.9% | NCI-H460 lung 54.4% | NCI-H522 lung 71.9% | A549/ATCC NSCLC 67.7% | 786-0 renal 30.5% | COLO 205 colon 84.9%

C=C(CBr)[C@@H]1CC[C@]2(C(=O)O)CC[C@]3(C)[C@H](CC[C@@H]4[C@@]5(C)CCC(=O)C(C)(C)[C@@H]5CC[C@]43C)[C@@H]12
inactive: NCI-H23 lung 85.8% | NCI-H226 lung 73.2% | NCI-H322M lung 92.2% | HOP-62 NSCLC 112% | NCI-H460 lung 81.3% | HOP-92 NSCLC 72.3% | NCI-H522 lung 46.5% | A549/ATCC NSCLC 57.7% | 786-0 renal 106% | COLO 205 colon 99.9%

Cc1nc2sc(C(=O)Nc3ccc(Br)cc3)c(N)c2cc1C(O)c1ccccc1 (stereo not given)
inactive: NCI-H23 lung 61.1% | NCI-H226 lung 68% | NCI-H322M lung 90.4% | HOP-62 NSCLC 67.5% | NCI-H460 lung 69% | HOP-92 NSCLC 77% | NCI-H522 lung 60.5% | A549/ATCC NSCLC 64.4% | 786-0 renal 81% | COLO 205 colon 64.5%

COc1cc2c(cc1OCCCN1CCN(CCCOc3cc4c(cc3OC)C(=O)N3CC(F)(F)C[C@H]3C=N4)CC1)N=C[C@@H]1CC(F)(F)CN1C2=O
inactive: NCI-H23 lung 54% | NCI-H226 lung 95.5% | NCI-H322M lung 97.9% | HOP-62 NSCLC 97.4% | NCI-H460 lung 27% | HOP-92 NSCLC 10.8% | A549/ATCC NSCLC 94.4% | 786-0 renal 86.2% | COLO 205 colon 43.1%
active: NCI-H522 lung -14.3%
